Assay results taken from the supplement of paper PMC12632987.

T1: USP38, Q8NB14
T1 chain: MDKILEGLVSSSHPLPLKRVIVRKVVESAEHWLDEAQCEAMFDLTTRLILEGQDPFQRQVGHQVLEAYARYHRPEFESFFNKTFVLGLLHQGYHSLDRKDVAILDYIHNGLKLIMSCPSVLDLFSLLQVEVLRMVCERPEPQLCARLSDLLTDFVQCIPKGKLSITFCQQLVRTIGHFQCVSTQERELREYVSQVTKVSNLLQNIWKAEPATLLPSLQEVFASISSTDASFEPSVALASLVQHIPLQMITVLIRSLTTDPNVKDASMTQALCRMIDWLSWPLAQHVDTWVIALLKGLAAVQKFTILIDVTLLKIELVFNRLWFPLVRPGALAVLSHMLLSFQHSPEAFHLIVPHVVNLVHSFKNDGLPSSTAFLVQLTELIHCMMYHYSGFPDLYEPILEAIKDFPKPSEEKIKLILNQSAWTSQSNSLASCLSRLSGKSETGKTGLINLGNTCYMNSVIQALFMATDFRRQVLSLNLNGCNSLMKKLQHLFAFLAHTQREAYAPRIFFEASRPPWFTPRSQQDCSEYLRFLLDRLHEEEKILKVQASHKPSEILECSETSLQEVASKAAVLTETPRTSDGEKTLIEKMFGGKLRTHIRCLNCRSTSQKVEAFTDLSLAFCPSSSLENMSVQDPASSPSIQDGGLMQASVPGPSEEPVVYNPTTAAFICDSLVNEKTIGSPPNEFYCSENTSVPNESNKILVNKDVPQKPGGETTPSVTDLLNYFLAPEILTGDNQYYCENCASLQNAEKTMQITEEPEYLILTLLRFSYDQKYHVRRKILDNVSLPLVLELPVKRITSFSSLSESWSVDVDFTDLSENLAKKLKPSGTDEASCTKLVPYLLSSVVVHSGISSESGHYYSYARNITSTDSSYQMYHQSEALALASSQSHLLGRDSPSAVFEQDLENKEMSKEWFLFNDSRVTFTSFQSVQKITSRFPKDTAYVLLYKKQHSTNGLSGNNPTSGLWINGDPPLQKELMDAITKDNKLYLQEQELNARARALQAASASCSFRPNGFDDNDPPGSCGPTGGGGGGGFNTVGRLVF

B1: usp_38_diff_out_3_65_537 (protein)
chain: EVEELLEEAERRLEEARELIEALRREVESDPSLTIDEVNARLDEAVDLLVEAGEAIRRARRLDPDPEQRERLEELERRLDEVLRLYRETAEFAFLTVAER
B2: usp_38_diff_out_3_65_536 (protein)
chain: EVEKLLEEAKKYLEEARKIVEELRREVEEDPTITIDEVNEKLDEAADKIVAAGQKIREAKKLNPDEEQKKQLEELEKELDEVLELYRETAEYAFLKVAER
B3: usp_38_diff_out_3_65_534 (protein)
chain: EVEELLKEAQKKLKEARAIIEALRERVESDPTITIDEVNARLDEAADKIVEAGQYIREAKKLNPDEEQKKKIEELEKELDEVLDEYRETAEFAFLRVAER
B4: usp_38_diff_out_3_65_533 (protein)
chain: KVEELLKKAEEKLKEAEKKIRELEERVETDPSLTEEEVNAMLDEAADLIVEAGKYIREAKKLNPDEEQKKRIEELEKRLDEVIDLYVEAGERAFLAVGER
B5: usp_38_diff_out_4_126_547 (protein)
chain: GREKEFEKLKKEAEELLKKAKELLEKAKEALDKDPKKAQEYLDKALEYLGKLAKLLREMRRVAEGDPELQKEVKELQKKADELVDEYTKAAEEIYLALAE
B6: usp_38_diff_out_4_12_559 (protein)
chain: AEEEHKEALEKAKEELKKLSEETIKLAKELLEKVKKEKSRATLKEANEKLNKKITELAEATLKALELAETDEELQEILDLWDKTSTEISRLAKEMREILK
B7: usp_38_diff_out_3_65_538 (protein)
chain: EVQKLLEEAQKLLDEATKIIDELKERVESDPTLTIDEVNEMLDKAADKIVAAGEKINEAKKLNPDEEQKKQIEELEKRLDEVIEKYREAAEYAFLRVAER
B8: usp_38_diff_out_4_126_550 (protein)
chain: SMKEELEKKLEEAKKLAEEALKAAARLVELAATDPSKVAEARAELDALIAAFTKAANEALKLARKDGKYKEEVTKEIDKLTDEVVEAEGKAVEAVAEALA
B9: usp_38_diff_out_4_126_549 (protein)
chain: DREKQAEELEKKLEEALKKAKEYLKKAKELLDKDKEETLKALDKSWEALGKASELLRELRRIAIDDPELRERYKKLLEEANKLVDEFTKAAEEIYLKLSE
B10: usp_38_diff_out_4_12_560 (protein)
chain: AEEEHKKKLEEAKKELEKLSEELKELADKKLEEVKEKKDKATLKEAEKEINEKITELAEKTLKALELAETDEDLQKILDLYDDTATYVSEKAAEMREILK
B11: usp_38_diff_out_4_12_561 (protein)
chain: SEEERKKIAEEALEEMEKKSKEVKEKAKKAKEEAIKTKDLAAFNKKMNELIKELTDLTLEKLEKLAEIGDDETIEEILRIAGETFKELSKLAKEVKEAAK
B12: usp_38_diff_out_4_126_545 (protein)
chain: SREEEFKKLEKEAEKKIEEAKKLLEEALKELDKDPEKALELLDKAWDALGEAAKLLREMRRVAADDEELRKRYKELEEKLDKLIDEFTKAATYIFEKIAE
B13: usp_38_diff_out_4_126_544 (protein)
chain: SREAEFAALRAEAEAALAEAERLLAEARAELDKDPEKALELLDRAWDALGRAAALLREMRRIAADDPALRAELAALRARLDALIDEFTAAATEIYEKIAE
B14: usp_38_diff_out_3_65_539 (protein)
chain: KVEELLERAQEHLEKAEELVEGLRERTATDPTLTIDEVVAMLDEAADHLVAAAQDIEEAKKLDPDEEQQERLEELQERLDRLIDEYERAGREAFLAVGER
B15: usp_38_diff_out_4_12_557 (protein)
chain: AEEEREREFKRKREELKRLSEETKERADKLLEEVKKKKDKATLKEATKKLNEDLTKLAELTLETLELAETDEEVQEILDLFDDTATYVSEKAAEMKEILK
B16: usp_38_diff_out_4_126_546 (protein)
chain: SRKEEFEKLKKEAEEKMKEAKKLLAEALAALDKDPEKALALLDKAWDALGEAAALLREMRRIAADDPELRKEVKKLEEELDELIDEFTEAATRIYLKIAE
B17: usp_38_diff_out_3_65_541 (protein)
chain: EIEKLLKEAKKYLEEAKKIIEELRERTRTDPTLTIEEVNEMLDKAADLLVKAGEYIEKAKKLNPDEKQKKEIEKLKKELEELLDEYVEAGEEAYLAVGER
B18: usp_38_diff_out_4_12_558 (protein)
chain: SEEERKKKREEALKELKKLSEDAKATADKLLAEVKKKKDKATLKAANATLNDLLTKLAEKTLEALELAENDEELEEILKIYDDTATYITTKAAEMKAVLK
B19: usp_38_diff_out_4_12_551 (protein)
chain: SAEERRRKREEALERLRRLAEEATREAERLKKEVEEKKDEATLEEALKRANELITELSEATLEALELAENLEEVEEVLRLAEPAFDALAELRVKIEEARK
B20: usp_38_diff_out_4_126_543 (protein)
chain: DREKAFDELAKEAEALMKEAKEYLEKAKEAMDKDPEKAKEYLDKAYEALGKLSKALREMRRIARDDPELRKRYKELLKKANELVSEFTKVAEELLLKLSE
B21: usp_38_diff_out_3_65_535 (protein)
chain: KIEELLKEAEKYLEEAEKLVEELRRRVESDPTLTIDELNARLDEAADLIVKAGQKIREAKKLNPDEEQKKKLKELEKRLDEVLKKYREAAEEGFLRVAER
B22: usp_38_diff_out_4_12_555 (protein)
chain: SAEEEKEKLEKLKEELKKKSEELKELADKLLAEVKEKKDRATYKKAEEELNKKLTELAELTLETLEATDDDEELEEILKLTDETFTYVSEKAAEMREIMK
B23: usp_38_diff_out_4_12_556 (protein)
chain: SPEEEEEARERALRELEERSRRLREEAERLLARVKETRDEATYKEANERLNKGLTELAELTLRTLELTDDDEELERILRLTDETFRYVSEKAAEMRELMK
B24: usp_38_diff_out_4_12_554 (protein)
chain: SAEERRRRFEEALREMERLHRETIEKLEELKEELKKTKDEKVLEEAEKLANEALSRLAELTTRALEEAENDEEVQEILDLYSRHVDEIVTLMNEMKKIMK
B25: usp_38_diff_out_3_65_540 (protein)
chain: EVQELLERAERHLEEAEEIIEELERRTETDPTLTIDEVVEMLDEAADHLVAASEDIKEAKKLNPDEEQKKRIEELEKRLDELIDRYVEAGERAFLAVGER
B26: usp_38_diff_out_4_12_552 (protein)
chain: AEEERRKELEELLREMEELTEETVARMKELLKELKETKDEEVYEELLKLAEEALTRLAELTTRALELAETDEELEEILRRYSEAVDEIVALMQEARKAMK
B27: usp_38_diff_out_4_126_548 (protein)
chain: SREEEFEKLKEEANKKMKEAKELLEKAKKLLDKDKEEALKYLDEAAEKLGEASKLLRKMREVAKGDEELRKEYKELLEKLNELVDEYTKVATEIYLALAE
B28: usp_38_diff_out_3_65_532 (protein)
chain: KVEELLKKAEEKLEEAEKKIKELEKRVKEDPNITEEEVNEMLDEAADLIVEAGKYIREAKKLNPDEEQQERIKELEERLDEVIDLYVKAGEAGFLAVGER
B29: usp_38_diff_out_4_12_553 (protein)
chain: AAEERQKALEKALAEMQKLHEETVKKLKELLEELKKTKKEEILKEAEKLANDALTKLAELTTKALELAETPEEQQAILDLYAQQVTEIVTLMQEAKEAMK
B30: usp_38_diff_out_3_65_542 (protein)
chain: KVEELLKKAEEKLKEAREKIRELRERVETDPELTEEEIVEMLDEAADLLVEAGEYIREAKKLNPDEEAKKKIKELEKELEELIDEYVEAGERAFLAYGER
B31: usp_38_diff_out_4_12_562 (protein)
chain: SMEEKEKKVKEALEEMKKLSEEAKEKAKKAAEEAKKTGNLAEFNKKMNELINKLTEKTLEVLEKLAELGDEESIEEVLKITSETFTYISQLAAEVKKAAA
B32: usp_38_diff_out_4_99_564 (protein)
chain: MKEEMVKKVKELKKEAEELLKKAKEAFKLSHEERKKVAEELSKELDELAKELGKIYFEARDTGDKELIKAVNKEADEFVKAYNEAAKELNLLRHEVLEEE

Target: T1, USP38, Q8NB14
Assay: median log2 fold change of GCK-ALFA target abundance (FLAG IP / Myc IP barcode read proportion) (log2 ratio); each designed protein is fused to an ALFA-tag nanobody in HEK293 cells to bring the named protein to FLAG-tagged glucokinase (GCK); Myc marks an untargeted standard; higher = target protein stabilised (more abundant)
Conditions: target protein: 3xFLAG-MCP-GCK-ALFA reporter; HEK293 landing pad (RPLP)
In short: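 An ALFA-nanobody-fused binder library was recombined into HEK293 landing-pad cells and induced with 2 μg mL^−1 doxycycline. Cells were transfected with a plasmid expressing a FLAG-tagged target and a Myc-tagged standard. After 48 h, lysates underwent anti-FLAG and anti-Myc immunoprecipitation, and circular RNA barcodes were reverse transcribed, amplified and sequenced. Target abundance is the per-binder median log2 ratio of FLAG to Myc barcode read proportions. Barcodes needed ≥10^−7 proportion in both replicates, binders ≥3 barcodes per replicate, and a 10^−6 pseudocount was added; the two replicates were pooled.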

Binder	median log2 fold change
B1	-0.264
B2	-0.223
B3	-0.0616
B4	0.0706
B5	0.575
B6	-0.371
B7	-0.281
B8	0.0827
B9	-1.05
B10	-0.0183
B11	-0.892
B12	-0.694
B13	-0.215
B14	-0.504
B15	-0.616
B16	-0.11

Binder	median log2 fold change
B17	-0.0269
B18	0.037
B19	-0.341
B20	-0.661
B21	-0.384
B22	0.0256
B23	-0.146
B24	0.0829
B25	0.111
B26	-0.539
B27	0.358
B28	-0.0854
B29	0.201
B30	0.499
B31	-0.588
B32	-0.19
